HSD17B inhib: HSD17B dehydrogenase inhibition; Q99714; recombinant HSD17B10, NADH fluorescence kinetic; Potency, µM (series often up to 57.1 µM), inactives show top-dose activity change, negative = inhibition, hits mostly inhibitors; 7.6% of 75,000 active;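 also: the protocol describes HADH2 (HSD17B10) and not the HSD17B4 of the title; nearly all actives have a fitted effect of over 70% in size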
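Activity followed as NADH fluorescence increase (ex 360, em 450 nm) every 30 seconds for 4 min, using final 90 uM beta-hydroxybutyryl CoA and 1 mM NAD+. Recombinant His-tagged enzyme, 20 nM, pH 9.0 Tris buffer, 15 min compound preincubation.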
Luciferase inh: blocks Photinus pyralis firefly luciferase activity; AID 411; 2.2% of 72,000 active; Potency, µM (titrated, usually from 57.1 µM), without a hit: at the highest dose activity change, negative = inhibition, most hits filed as inhibitors; purified firefly luciferase, luminescence, 8 min; P08659; also: nearly all actives have a fitted effect of over 40% in size
Target sequence (P08659 whole entry, looked up): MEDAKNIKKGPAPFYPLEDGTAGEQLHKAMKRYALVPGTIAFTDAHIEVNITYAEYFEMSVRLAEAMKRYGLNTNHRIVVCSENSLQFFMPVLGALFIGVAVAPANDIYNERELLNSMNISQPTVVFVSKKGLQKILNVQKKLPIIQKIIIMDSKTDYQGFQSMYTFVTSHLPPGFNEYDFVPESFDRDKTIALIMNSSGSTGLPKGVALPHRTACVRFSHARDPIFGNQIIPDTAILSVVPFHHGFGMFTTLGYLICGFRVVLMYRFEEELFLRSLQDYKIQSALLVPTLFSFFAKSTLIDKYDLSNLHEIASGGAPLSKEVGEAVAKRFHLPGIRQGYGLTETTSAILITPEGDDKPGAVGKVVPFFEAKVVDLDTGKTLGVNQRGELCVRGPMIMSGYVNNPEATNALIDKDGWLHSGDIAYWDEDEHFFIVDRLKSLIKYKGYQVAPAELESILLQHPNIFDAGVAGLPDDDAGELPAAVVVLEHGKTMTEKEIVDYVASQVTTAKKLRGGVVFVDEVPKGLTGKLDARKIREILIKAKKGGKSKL
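Compounds were tested as concentration series (qHTS) against purified P. pyralis luciferase with luciferin and 10 uM ATP in 50 mM imidazole pH 7.2, 50 mM KCl, 7 mM MgCl2, 0.01% Tween 20, 0.05% BSA. Luminescence was read after 8 min at ambient temperature.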
PK Bst: alters activity of Bacillus stearothermophilus pyruvate kinase | Potency, µM | AID 361 | purified pyruvate kinase, luminescence ATP production; ribose 5-phosphate activator present at AC10 | 1.2% of 51,000 active; in the data active = potency below about 11 µM; inconclusive = mostly about 12 µM to 25 µM;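 the screen sought inhibitors and activators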;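 also: scaled between full activation by ribose 5 phosphate and full inhibition by luteolin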
HADH2 inh: HADH2 (human) dehydrogenase inhibition. AID 886. Q99714. 3.4% of 73,000 active. Potency, µM (series often up to 57.1 µM), for inactives: top-dose activity change, negative = inhibition, actives largely listed as inhibitors. recombinant HADH2, NADH fluorescence, beta-hydroxybutyryl-CoA; also: nearly all actives have a fitted effect of over 60% in size
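NADH fluorescence (ex 360/em 450 nm) read every 30 s for 4 min; activity taken as last-minus-first time point difference. Enzyme 20 nM, NAD+ 1 mM, beta-hydroxybutyryl-CoA 90 uM, pH 9.0 Tris buffer.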
15-hLO inh: blocks human 15-lipoxygenase activity; P16050; purified 15hLO-1, xylenol orange hydroperoxide absorbance; Potency, µM (series often up to 57.1 µM), for the others: at the top dose activity change, negative = inhibition, most hits filed as inhibitors; 1.4% of 74,000 active; also: nearly all actives have a fitted effect of over 55% in size
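Compounds were preincubated 15 min at room temperature with 40 nM purified human enzyme (25 mM Hepes pH 7.5, 0.01% Triton X-100); 50 uM arachidonic acid reacted 6 min. Fe-xylenol orange detection, 30 min, absorbance ratio 573/405 nm.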
ERK AVP inh: vasopressin-driven ERK pathway inhibition. HEK293-V1b, vasopressin-stimulated pERK AlphaScreen. 0.99% of 72,000 active. Potency, µM (titrated, usually from 57.5 µM), inactives show at the top dose activity, negative = inhibition, most hits filed as inhibitors; also: nearly all actives have a fitted effect of over 55% in size
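qHTS, compounds titrated on V1b-expressing HEK293 cells. Preincubation 30 min at 37C, vasopressin 25 nM for 5 min, lysis 10 min, bead incubation 5 hr at room temperature.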
An asterisk follows results filed as active; i = inactive; u = inconclusive; x = not tested or not shown; [ ] = dose if it differs, or a comment. Most compounds without a hit are left out; they make up all but 11% or so of the library. Unless noted, calls follow the shape of the dose curve; as a rule, active = well fitted curve in the direction sought with a large enough effect; inconclusive = small, poorly fitted or top-dose-only effect, or another doubt; inactive = no such curve, though single readings can be large; an effect the other way counts as inactive or inconclusive. Unless noted, % is scaled to controls: 0 for no effect and ±100 for the full control effect; potency is read from the fitted curve at half-maximal effect.

SMILES | HSD17B inhib | Luciferase inh | PK Bst | HADH2 inh | 15-hLO inh | ERK AVP inh
CCOC(=O)c1[nH]c2cc(OC)c(OC)cc2c1NC(=O)CN1CCN(C)CC1 | 25µM* | 2% | >57 | 32µM* | 15% | -22%
COc1ccc2c(c1)N(C(=O)CSc1n[nH]c(C)n1)C(C)(C)C=C2C | -27% | 1% | >57 | 9% | 7% | -26%
CC1(C)CC(=O)C2=C(C1)NC(Nc1nc3ccccc3o1)=NC21CCCCC1 | 3.2µM* | 6% | >57 | u | 8% | 55%
CCOC(=O)C1CCN(S(=O)(=O)c2ccc(-c3nc4ccccc4s3)s2)CC1 | 25µM* | -8% | >57 | u | -14% | -3%
COc1ccc2[nH]c(=O)c(CN(CCN(C)C)C(=O)NCc3ccccc3)cc2c1 | 32µM* | -4% | >57 | -30% | 7% | -17%
COc1ccc2nc(NC(=O)C3CCN(S(=O)(=O)c4cccc5nsnc45)CC3)sc2c1 | -7% | -2% | 3* | -2% | -15% | 6%
COc1ccc(-c2nnc(-c3ccc(N)cc3)o2)cc1 | 25µM* | 7.9µM* | 3.3* | u | 7% | -19%
CN(C)C(=O)CSc1cccc2cccnc12 | 32µM* | 2% | >11 | 16µM* | 0% | -22%
CC(C)C[C@H](N)CSSC[C@@H](N)CC(C)C | -4% | 1% | x | 8% | -13% | -24%
O=C(Nc1ccc(N2CCOCC2)cc1)c1cc2ccccc2o1 | u | x | x | 22% | 6% | x
CCn1c(=S)sc2nc(C)sc21 | -11% | -2% | >57 | 3.2µM* | u | 3%
C[C@@H](CCC(=O)O)C(=O)O | 5%[11.4 µM] | 2%[11.4 µM] | x | 2%[11.4 µM] | 7%[11.4 µM] | u
N#C[C@H](c1ccccc1)N1CCCN([C@@H](C#N)c2ccccc2)C1c1ccccc1O (some centres not stated) | -2%[11.4 µM] | 2%[11.4 µM] | x | 8%[11.4 µM] | -13%[11.4 µM] | 21%[11.5 µM]
FC(F)(F)c1cc(CO[C@@H]2CCCN[C@H]2c2ccccc2)cc(C(F)(F)F)c1 | -5% | -1% | x | u | -9% | -21%
COc1ccc(S(=O)(=O)N(CCCN2CCCC2=O)Cc2cc3c(C)cc(C)cc3[nH]c2=O)cc1 | 3.2µM* | 3% | >57 | i | -8% | -15%
Cn1c(C(=O)NCc2ccc3c(c2)OCO3)cc2sccc21 | -6% | -1% | >57 | 4% | -18% | -23%
Cc1cc(NS(=O)(=O)Cc2ccccc2)cc(C)c1OCC(=O)N1CCOCC1 | 2% | 0% | >57 | 2% | 9% | 7%
COc1ccc(CCNc2oc(-c3ccccc3OC)nc2C#N)cc1OC | 32µM* | -1% | >57 | 32µM* | 2% | -23%
CCN(CC)CCn1c(SCC(=O)NCc2ccco2)nc2c(sc3ccccc32)c1=O | 32µM* | 1% | >57 | 13% | -1% | 11%
CO/N=C(/C)CCC(=O)OC[C@@H]1O[C@H](C#Cc2ccccc2)C=C[C@@H]1Oc1ccc(C)cc1 | -4%[11.4 µM] | 1%[11.4 µM] | x | -3%[11.4 µM] | 10%[11.4 µM] | 7%[11.5 µM]
CCOc1ccc2[nH]c(=O)c(C(c3nnnn3Cc3ccco3)N3CCC(C)CC3)cc2c1 (configuration not stated) | 32µM* | -3% | >57 | -22% | u | -10%
Nc1nc(-c2ccco2)nn1C(=O)CCc1ccccc1 | 13% | 2% | >57 | -14% | 12% | -29%
COC(=O)c1sc(NC(=O)c2cc3c(s2)CCCC3)nc1C | -9% | 2% | >57 | -29% | 0% | 8%
CN(C)CCNc1oc(-c2ccccc2F)nc1C#N | 32µM* | 1% | x | u | 3% | -12%
CC(=O)Nc1ccc(Oc2ccc3nc(C)[nH]c3c2)cc1 | x | -2%[25.5 µM] | >26 | x | x | x
CC(=O)c1ccc(-c2nc3c4ccccc4ccn3c2C(C)=O)o1 | 20µM* | x | x | 6% | -5% | x
COc1ccc2[nH]cc(CCNc3ccnc(-c4c(C)noc4C)n3)c2c1 | 10% | -1%[2.29 µM] | x | 13% | -8% | -21%
